TIM10 inh: growth inhibitors of isogenic TIM10 control yeast, primary screen, counter-screen for tim10-1 yeast inhibitor project, luminescence, uHTS | hit rate 1.4% among 330,000 | S. cerevisiae TIM10 strain growth, BacTiter-Glo luminescence, 24 h | inhibition, % at 10 µM;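 active means inhibition of 40% or more at the single tested concentration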;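 further: wild-type TIM10 isogenic control strain grown at permissive 25 °C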
PfHsp90 yeast 2: growth inhibition of PfHsp90-expressing yeast, primary screen, antimalarial PfHsp90 inhibitor project, S. cerevisiae, BacTiter-Glo luminescence, single point, set 2; inhibition, % at 9.4 µM; AID 504621, 2011; hit rate 0.32% among 310,000; BacTiter-Glo ATP, 48 h; yeast lacking PDR1 and PDR3 efflux regulators;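 active means every replicate shows inhibition above about 80%, whatever the replicate mean, limit read from the data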;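 further: 0% = DMSO neutral controls and 100% = 20 µM radicicol positive controls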
tim10-1 inh: growth inhibitors of tim10-1 mutant yeast, primary screen, luminescence, uHTS; S. cerevisiae tim10-1 ts strain growth, BacTiter-Glo, 24 h; inhibition, % at 20 µM; hit rate 2.2% among 330,000; AID 463190, 2010;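 active means inhibition of at least 40%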;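 further: mutant grown at 25 °C; 0% = DMSO wells with yeast and 100% = wells holding no yeast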
SUMO Mot1 rescue: yeast Mot1-301 growth rescue at high temperature, primary screen, SUMOylation pathway inhibitor project, S. cerevisiae, ATP luminescence, 38.5C; hit rate 1% among 320,000; AID 2716, 2010; growth rescue, % at 18.8 µM; S. cerevisiae Mot1-301 growth rescue; percent above DMSO median, 100 means doubled;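 active means every valid replicate shows activation above 250% relative to neutral control wells; inactive means the rest, any valid replicate at or below 250%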;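 further: OY570 slx delta 5 strain wells were the positive control but not used for scaling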
tim23-1 inh: growth inhibitors of tim23-1 mutant yeast, primary screen, luminescence, uHTS | S. cerevisiae tim23-1 growth, BacTiter-Glo luminescence, 24 h | inhibition, % at 20 µM | hit rate 1.3% among 330,000 | AID 463212, 2010;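 active means growth inhibition of the mutant yeast at or above 50%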;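 further: temperature-sensitive mutant grown at 25 °C; plate controls were DMSO-treated mutant yeast for no effect and medium wells lacking yeast for full effect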
tim10-1 conf: growth inhibitors of tim10-1 mutant yeast, confirmation, single concentration, luminescence, S. cerevisiae; shares compounds with tim10-1 inh; S. cerevisiae tim10-1 ts strain growth, BacTiter-Glo, 24 h; inhibition, % at 20 µM; hit rate 56% among 7,400; AID 463213, 2010;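 active means inhibition of yeast growth at or above a set limit in either of two repeat tests at 20 µM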;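 further: tim10-1 mutant grown at permissive 25 °C to find synthetic lethal compounds; 0% = DMSO yeast wells and 100% = medium wells without yeast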
Active calls of the source: *. Sampled rows, rich in hits. Any-hit rate of the full collection: about 4.4%.

Results for Cc1ccc(C(C)C)c(OCC(O)CNC2CCCC2)c1 (centres undefined) ?
TIM10 inh: -13; PfHsp90 yeast 2: 7; tim10-1 inh: 8; SUMO Mot1 rescue: -8; tim23-1 inh: 5

What do the screens show for `COc1ccc(-c2cc(C(F)F)n3ncc(C(=O)N4CCc5ccccc5C4)c3n2)cc1`?
TIM10 inh: 14; PfHsp90 yeast 2: 6; tim10-1 inh: 41*; SUMO Mot1 rescue: 45; tim23-1 inh: 33; tim10-1 conf: 9

Results for O=[N+]([O-])c1cccnc1NCCNc1ncc(C(F)(F)F)cc1Cl ?
TIM10 inh: 16; PfHsp90 yeast 2: 0; tim10-1 inh: 41*; SUMO Mot1 rescue: -9; tim23-1 inh: 38; tim10-1 conf: 22

How did CCOc1ccc(OCC)c(NC(=O)CN2CCN(c3cccc(C)c3)CC2)c1 do in these assays?
TIM10 inh: 24; PfHsp90 yeast 2: -10; tim10-1 inh: 46*; SUMO Mot1 rescue: 0; tim23-1 inh: 25; tim10-1 conf: 29

How did Cc1cccc(OCc2nnc(SCC(=O)Nc3ccc(N4CCOCC4)cc3)o2)c1 do in these assays?
TIM10 inh: -10; PfHsp90 yeast 2: 4; tim10-1 inh: -13; SUMO Mot1 rescue: -2; tim23-1 inh: -12

How did O=C(CCNS(=O)(=O)c1ccc(Cl)cc1)N1CCN(c2ncccn2)CC1 do in these assays?
TIM10 inh: 2; PfHsp90 yeast 2: -5; tim10-1 inh: -2; tim23-1 inh: 10

What do the screens show for `O=C(Nc1ccc(Cl)cc1)c1ccc2c(=O)n3c(nc2c1)CCCCC3`?
TIM10 inh: -1; tim10-1 inh: -6; tim23-1 inh: -14

What do the screens show for `O=C(Nc1nc2ccccc2[nH]1)C12CC3CC(CC(C3)C1)C2`?
TIM10 inh: 13; PfHsp90 yeast 2: 17; tim10-1 inh: 32; SUMO Mot1 rescue: 125; tim23-1 inh: 25

What do the screens show for `Fc1ccccc1N1CCN(Cc2cc(-c3ccccc3)on2)CC1`?
TIM10 inh: 18; PfHsp90 yeast 2: -3; tim10-1 inh: 22; SUMO Mot1 rescue: -16; tim23-1 inh: 23

Results for O=C1CC(Sc2cccs2)C(=O)N1c1ccccc1 (centres undefined) ?
TIM10 inh: 19; PfHsp90 yeast 2: 27; tim10-1 inh: 42*; SUMO Mot1 rescue: 79; tim23-1 inh: 31; tim10-1 conf: 40*

Results for Clc1nc(-c2ccccc2)cc(-c2ccccc2)n1 ?
TIM10 inh: 25; PfHsp90 yeast 2: -26; tim10-1 inh: 43*; SUMO Mot1 rescue: 5; tim23-1 inh: 34; tim10-1 conf: 27

How did CC(C)c1ccc(NC2CCCN(C(=O)CN3C(=O)CSC3=O)C2)cc1 (centres undefined) do in these assays?
TIM10 inh: 8; PfHsp90 yeast 2: 2; tim10-1 inh: 13; SUMO Mot1 rescue: -9; tim23-1 inh: 3

Results for COc1cc(C(C[N+](=O)[O-])c2c(C)cc3ccccn23)ccc1O (centres undefined) ?
TIM10 inh: 26; PfHsp90 yeast 2: 17; tim10-1 inh: 27; SUMO Mot1 rescue: 172; tim23-1 inh: 32

What do the screens show for `Nc1ccccc1C(=O)/C=C/c1ccc2c(c1)OCO2`?
TIM10 inh: 32; PfHsp90 yeast 2: 13; tim10-1 inh: 44*; SUMO Mot1 rescue: -2; tim23-1 inh: 46; tim10-1 conf: 39*

Results for O=C(NCc1ccncc1)c1cccc(S(=O)(=O)Nc2ccc(SC(F)F)cc2)c1 ?
TIM10 inh: 3; tim10-1 inh: -7; SUMO Mot1 rescue: 39; tim23-1 inh: 5

How did Cc1cc(=O)oc2cc(OCC(=O)N(C)C3CCS(=O)(=O)C3)c(Cl)cc12 (centres undefined) do in these assays?
TIM10 inh: -4; PfHsp90 yeast 2: 0; tim10-1 inh: 3; SUMO Mot1 rescue: 0; tim23-1 inh: -3

Results for O=C1CC(N2CCCN(C3CC(=O)N(c4ccc(F)cc4)C3=O)CC2)C(=O)N1c1ccc(F)cc1 (centres undefined) ?
TIM10 inh: 22; PfHsp90 yeast 2: 8; tim10-1 inh: 47*; SUMO Mot1 rescue: -10; tim23-1 inh: 36; tim10-1 conf: 42*

What do the screens show for `CCS(=O)(=O)c1ncc(Cl)c(C(=O)Nc2ccc(S(=O)(=O)N3CCC(C)CC3)cc2)n1`?
TIM10 inh: -14; PfHsp90 yeast 2: -17; tim10-1 inh: 42*; SUMO Mot1 rescue: 4; tim23-1 inh: 40; tim10-1 conf: -34

What do the screens show for `COc1ccccc1C(=O)N1CCN(c2nc3cc(C)c(C)cc3cc2C#N)CC1`?
TIM10 inh: 29; PfHsp90 yeast 2: -57; tim10-1 inh: 43*; SUMO Mot1 rescue: 74; tim23-1 inh: 34; tim10-1 conf: 24

Results for COc1cccc(N(C(=O)c2nc3nccc(C)n3n2)c2nc3ccccc3s2)c1 ?
TIM10 inh: 18; PfHsp90 yeast 2: -17; tim10-1 inh: 48*; SUMO Mot1 rescue: 0; tim23-1 inh: 31; tim10-1 conf: 24

What do the screens show for `O=[N+]([O-])c1ccccc1CNc1ccc(F)c(Cl)c1`?
TIM10 inh: 22; PfHsp90 yeast 2: -26; tim10-1 inh: 36; SUMO Mot1 rescue: 12; tim23-1 inh: 37

How did CCOC(=O)c1ccc(N=c2scc(C)n2CC)cc1 do in these assays?
TIM10 inh: 10; PfHsp90 yeast 2: -4; tim10-1 inh: 43*; SUMO Mot1 rescue: 10; tim23-1 inh: 33; tim10-1 conf: 22

Results for Cc1ccc(S(=O)(=O)NC(=O)COc2cc(C)ccc2C(C)C)cc1 ?
TIM10 inh: 5; PfHsp90 yeast 2: 5; tim10-1 inh: -2; SUMO Mot1 rescue: 200; tim23-1 inh: 3

What do the screens show for `O=c1cc(C(F)(F)F)nc(SCc2cccc3ccccc23)[nH]1`?
TIM10 inh: -3; PfHsp90 yeast 2: -14; tim10-1 inh: 40*; SUMO Mot1 rescue: -16; tim23-1 inh: 24; tim10-1 conf: 4

What do the screens show for `CC(C)OC(=O)CSc1nc2cccnc2n1C1CCCCC1`?
TIM10 inh: 10; PfHsp90 yeast 2: -2; tim10-1 inh: 40; SUMO Mot1 rescue: -10; tim23-1 inh: 14; tim10-1 conf: 15

How did C/C(=N\NC(=O)CNC(=O)c1cccs1)c1ccc(Cl)c(Cl)c1 do in these assays?
TIM10 inh: 2; PfHsp90 yeast 2: -11; tim10-1 inh: 51*; SUMO Mot1 rescue: 8; tim23-1 inh: 41; tim10-1 conf: -5

How did Cc1cc(NC(=O)Nc2cccc(Cl)c2)n(-c2ccccc2)n1 do in these assays?
TIM10 inh: -12; PfHsp90 yeast 2: 3; tim10-1 inh: 12; SUMO Mot1 rescue: 11; tim23-1 inh: 12

What do the screens show for `Cc1ccc(-c2nc(N)sc2C)cc1`?
TIM10 inh: -4; PfHsp90 yeast 2: -20; tim10-1 inh: 14; SUMO Mot1 rescue: 2; tim23-1 inh: 3

What do the screens show for `CC(=O)N1CCc2cc(S(=O)(=O)CCC(=O)NCc3ccc(F)cc3)ccc21`?
TIM10 inh: 12; PfHsp90 yeast 2: 0; tim10-1 inh: 16; SUMO Mot1 rescue: 18; tim23-1 inh: -7
